# PubChem BioAssay (NCI)
# The panel holds about 83,000 compounds, 20% with a hit somewhere; the sample as a whole holds those more often.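 Single-concentration screen, 48 h exposure, 96-well plates. Endpoint: percent growth. Below 10 = active.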 Unmarked numbers belong to inactive results. Activity calls are given as the source filed them.
# How the values were obtained:
# Assay in all cases: NCI-60 one-dose screen, 48 h (100 = growth as untreated, 0 = no growth, -100 = all killed)
# Conditions in all cases: 10 µM unless noted
# MOLT-4 leukemia = test system: MOLT-4 leukemia
# SR leukemia = test system: SR leukemia
# OVCAR-8 ovarian = test system: OVCAR-8 ovarian
# OVCAR-5 ovarian = test system: OVCAR-5 ovarian
# OVCAR-4 ovarian = test system: OVCAR-4 ovarian
# SK-OV-3 ovarian = test system: SK-OV-3 ovarian
# IGROV1 ovarian = test system: IGROV1 ovarian
# OVCAR-3 ovarian = test system: OVCAR-3 ovarian
# HS 578T breast = test system: HS 578T breast
# NCI/ADR-RES ovarian = test system: NCI/ADR-RES ovarian
# T-47D breast = test system: T-47D breast
# BT-549 breast = test system: BT-549 breast
# MDA-MB-435 melanoma = test system: MDA-MB-435 melanoma
# SW-620 colon = test system: SW-620 colon
# MCF7 breast = test system: MCF7 breast
# HCT-116 colon = test system: HCT-116 colon
# HCC-2998 colon = test system: HCC-2998 colon
# KM12 colon = test system: KM12 colon
# RPMI-8226 leukemia = test system: RPMI-8226 leukemia
Compound,growth (MOLT-4 leukemia),growth (SR leukemia),growth (OVCAR-8 ovarian),growth (OVCAR-5 ovarian),growth (OVCAR-4 ovarian),growth (SK-OV-3 ovarian),growth (IGROV1 ovarian),growth (OVCAR-3 ovarian),growth (HS 578T breast),growth (NCI/ADR-RES ovarian),growth (T-47D breast),growth (BT-549 breast),growth (MDA-MB-435 melanoma),growth (SW-620 colon),growth (MCF7 breast),growth (HCT-116 colon),growth (HCC-2998 colon),growth (KM12 colon),growth (RPMI-8226 leukemia) [%]
CC1(C)N=C(N)N=C(N)N1c1ccc(CCC(=O)Nc2ccc(S(=O)(=O)F)cc2)c(Cl)c1,33%,6.43% (active),-11.8% (active),29%,52.9%,64.5%,-43.3% (active),58.9%,59.9%,58.4%,70.5%,51%,37.7%,24.8%,15.1%,26.8%,14.3%,12.2%,
COC(=O)[C@H](C[C@H](Cc1ccccc1)NC(=O)c1csc([C@@H](C[C@H](C(C)C)N(C)C(=O)[C@@H](NC(=O)[C@H]2CCCCN2C)C(C)C)OC(C)=O)n1)NC(=O)OCc1ccccc1,16.1% [8.5 µM],-16.9% [8.5 µM] (active),22% [8.5 µM],26.1% [8.5 µM],40.4% [8.5 µM],22.9% [8.5 µM],13% [8.5 µM],-12.2% [8.5 µM] (active),15.3% [8.5 µM],8.51% [8.5 µM] (active),74.1% [8.5 µM],-34.2% [8.5 µM] (active),-33% [8.5 µM] (active),25.4% [8.5 µM],29.4% [8.5 µM],-4.29% [8.5 µM] (active),20.4% [8.5 µM],3.13% [8.5 µM] (active),
Oc1c(CCl)cc(Cl)cc1CCl,98.4%,101%,112%,102%,,107%,115%,115%,104%,,102%,,102%,115%,105%,115%,96.5%,105%,106
C[CH2][Sn]([Cl])([Cl])[CH2]C.Oc1ccccc1C=NCCN=Cc1ccccc1O,86.1%,103%,100%,104%,,101%,98.9%,103%,100%,106%,90%,117%,108%,99.7%,131%,112%,,106%,91.9
C#Cc1ccc2c(c1)C(c1ccccc1)=NCC(=O)N2C,39.5%,38.3%,63.3%,85.5%,90.9%,31.6%,,9.19% (active),56.4%,17.1%,51.6%,45.2%,11.4%,30.6%,18.4%,18.9%,70.5%,28.8%,64.5
CC(=O)Nc1ccc(NC(=O)c2ccc([As](O)O)cc2)cc1,108%,73.8%,102%,140%,103%,,,114%,117%,101%,48.3%,113%,99.8%,87.9%,85%,101%,112%,124%,34.5
